Among all 1,200 compounds or so, about 480 (40%) were called active. Another 29% or so got no clear call; they are omitted. This is one part of the list. Values without a mark were called inactive. Calls come from the whole dose curve; as a rule, active = well fitted inhibition curve with a large enough effect; inconclusive = small, poorly fitted or top-dose-only effect; inactive = no such curve, though single readings can be large or run the other way.
Experiment: qHTS Assay to Find Inhibitors of Chronic Active B-Cell Receptor Signaling: Hit Validation in Primary Screen; note: nearly all actives have a fitted effect of over 75% in size
Conditions: ABC-DLBCL IkB-luc/CBR ratio luminescence, 4 h; series mostly up to 46.1 µM; activity change, negative = inhibition: at the top concentration
Summary of the method: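 Concentration series (3 nM to 46 uM) tested on TMD8 cells induced with doxycycline for 4 h. Filter-corrected green (IkBa fusion) over red (unfused) luciferase signal; Data were normalised to 10 uM MG-132 and untreated cell wells.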
% is set by controls: 0 for no effect and ±100 for the full control effect; potency is the fitted concentration of half-maximal effect.

SMILES	activity change, negative = inhibition [%]	Potency
CCOc1ncccc1C(=O)N1CCN(c2cc(Cl)ccc2C)CC1	–	8.2 µM (active)
CC(C)NC(=S)N=Nc1c(O)[nH]c2ccc([N+](=O)[O-])cc12	-7.83	–
Cc1ccccc1N=Nc1c(C)[nH]n(C(N)=S)c1=O	8.37	–
Cc1cccc(C(=O)Oc2ccc(/C=N/O)cc2)c1	-21.3	–
CCOCCOC(=O)c1[nH]c2c(c1C)C(=O)CC(c1cccs1)C2 (stereo not drawn)	–	2.59 µM (active)
COc1ccccc1NS(=O)(=O)c1ccc(-c2cnc(C3CC3)o2)cc1	36.3	–
COc1cc2c(cc1OC)C(C)N(C(=O)c1cc(C)on1)CC2 (stereo not drawn)	–	5.8 µM (active)
C=CCNC(=S)N/N=C/c1ccc(C)s1	-9.11	–
O=c1cc(-c2ccc(F)cc2)[nH][nH]1	4.42	–
CCCOc1ccccc1C1CC(=O)Nc2cc3c(cc21)OCO3 (stereo not drawn)	–	6.51 µM (active)
CCOc1cc(/C=N/O)ccc1OCc1ccccc1F	-15.1	–
O=[N+]([O-])c1cc(Cl)c2cccnc2c1O	-5.39	–
COc1cccc(Nc2sc(C(=O)c3ccc(Cl)cc3)c(N)c2C(=O)NCc2ccc(C)cc2)c1	–	1.3 µM (active)
COc1cccc(-c2nnc(SCC(=O)Nc3cc(C)on3)o2)c1	-9.43	–
COc1ccc(OC)c(/C=C/c2ccc3cccc(O)c3n2)c1	–	20.6 µM (active)
COc1ccc(/C=N/Nc2nccnc2Cl)c(OC)c1	–	23.1 µM (active)
COc1cc(Br)cc(/C=C/c2ccc3cccc(O)c3n2)c1O	–	20.6 µM (active)
N#CC1=C2SCC(O)(c3ccccc3)N2C(=O)CC1c1ccccc1 (stereo not drawn)	–	18.4 µM (active)
NC(=S)N=Nc1c(O)n(CCCl)c2ccccc12	-8.32	–
C/C(=N\NC(=O)c1c([N+](=O)[O-])c(C)nn1C)c1ccc(NC(=O)C2CCCC2)cc1	–	9.2 µM (active)
CC(C)Oc1ccccc1C1CC(=O)Nc2cc3c(cc21)OCCO3 (stereo not drawn)	–	8.2 µM (active)
Cc1ccc2c(c1)C(=O)C(=O)N2CCOc1ccccc1	–	20.6 µM (active)
CC1=Nc2cc(C(=O)NC3CCCC3)ccc2Sc2ccc(Cl)cc21	–	2.59 µM (active)
Cc1ccc(-c2oc3ncnc(N)c3c2-c2ccc(C)cc2)cc1	-7.68	–
COC(=O)CCC(=O)NC(=S)Nc1sc(C)c(C)c1C(N)=O	–	4.61 µM (active)
COc1ccc2c(c1)C(C)=CC(C)(C)N2S(=O)(=O)c1ccc(NC(C)=O)cc1	–	3.26 µM (active)

SMILES	activity change, negative = inhibition [%]	Potency
CCOc1ccc(S(=O)(=O)Nc2cc(OC)ccc2OC)cc1	–	4.61 µM (active)
N#Cc1ccccc1NC(=O)c1cccc(COc2ccc(Cl)cc2Cl)c1	60.3	–
O=C(CSc1cccc[n+]1[O-])c1ccc(-c2ccccc2)cc1	-8.79	–
O=C(NN=C1CCCC1)c1n[nH]c2c1CCC2	-10.7	–
CNC(=O)[C@H]1O[C@@H](n2cnc3c(NCc4cccc(I)c4)ncnc32)[C@H](O)[C@@H]1O	–	1.64 µM (active)
CCOC(=O)c1c(C)c(C(=O)OCC)n(C)c1C	–	6.51 µM (active)
COc1ccc(-c2csc(C3=C(O)CN(CCCN4CCCC4=O)C3=N)n2)cc1OC	–	18.4 µM (active)
O=S1(=O)N=C(Nc2nc3c(s2)CCCC3)c2ccccc21	–	7.31 µM (active)
COc1cccc(N2CCN(C(=O)c3ccc(CS(=O)c4ccc(Cl)cc4)o3)CC2)c1 (stereo not drawn)	–	23.1 µM (active)
COc1ccc(N(C(=O)c2ccccc2C)S(=O)(=O)c2cccs2)cc1	–	5.17 µM (active)
COc1ccc(CNc2nc(NCc3ccc(OC)cc3)c3ncn(C4CCCC4)c3n2)cc1	–	2.31 µM (active)
CCOc1ccccc1OCC(=O)N/N=C(\C)Cc1ccc(OC)cc1	-13.1	–
COc1cc(/C=N/N(C)c2ccccc2)ccc1O	85.9	–
Oc1ccccc1/C=N/Nc1ccnc(SCc2ccccc2)n1	-5.25	–
CCOc1cc(Br)c(C=O)cc1OCC	–	6.51 µM (active)
COc1ccc(N/C=C/C(=O)c2cc(OC)c(OC)c(OC)c2)cc1	–	7.31 µM (active)
CCC1=Nc2cc(C(=O)NCc3ccco3)ccc2Sc2ccccc21	–	20.6 µM (active)
COCCn1c(-c2cccc([N+](=O)[O-])c2)nc2c1c(=O)[nH]c(=O)n2Cc1ccccc1	39.2	–
CCOc1ccc(C(=O)NC(=S)Nc2cccc(S(=O)(=O)NC3=NCCC3)c2)cc1	–	18.4 µM (active)
COc1ccccc1OCCCN1C(=O)C(=O)c2cccc(C)c21	-9.96	–
COc1cc(C(=O)N/N=C(\C)c2ccc3c(c2)OCO3)cc(OC)c1OC	–	18.4 µM (active)
CC(=O)c1ccc(Oc2cc(C)nc(-n3nc(C)cc3C)n2)cc1	–	7.31 µM (active)
Cc1cc2nc(/C=C/c3cccnc3)[nH]c2cc1C	–	1.03 µM (active)
CC(=O)N1CC(=O)N=C1SCC(=O)Nc1nc(C)c(-c2ccccc2)s1	–	23.1 µM (active)
COc1ccc(N2C(=O)CS/C2=N\C(=S)Nc2ccccc2)cc1	0.626	–
Cc1ccc2[nH]c(C(=O)N/N=C/c3ccccc3C(=O)O)c(-c3ccccc3)c2c1	5.85	–

SMILES	activity change, negative = inhibition [%]	Potency
COc1ccc(-c2ccc(CCC(=O)O)n2-c2ccccc2OC)cc1	-5.6	–
Oc1[nH]c2ccccc2c1N=NC(=S)N1CCOCC1	-5.49	–
COC(=O)c1ccc(C)c(NS(=O)(=O)c2ccc(OC)cc2)c1	–	1.84 µM (active)
CC(/C=C/c1ccccc1)=N\NC(=S)NC(C)C	28.3	–
COc1ccc(CC(=O)OCC(=O)c2c[nH]c3ccccc23)cc1	-3.42	–
COc1ccc(NC(=O)C(=O)c2cn(CC(=O)N3CCCC3)c3ccccc23)cc1	–	9.2 µM (active)
CCOC(=O)Nc1ccc2nc(N3CCCCCC3)sc2c1	–	20.6 µM (active)
COc1ccc(-c2c(-c3cc(OC)c(OC)c(OC)c3)noc2C)cn1	–	20.6 µM (active)
Cc1ccc(N2C(=O)c3cccc4c(N)ccc(c34)C2=O)c2cccnc12	–	0.461 µM (active)
CCOC(=O)C1CCN(S(=O)(=O)c2c(Cl)ccc3nonc23)CC1	–	5.8 µM (active)
CNC(=S)N/N=C1\C(=O)c2cccc3cccc1c23	–	18.4 µM (active)
COc1cc(OC)cc(C(=O)Oc2c(CN3CCOCC3)cc(Cl)c3cccnc23)c1	36.6	–
CCN1C(=O)c2cccc3c(S(=O)(=O)Nc4ccccc4O)ccc1c23	94.3	–
Cc1cn(-c2cccnc2)c(C)c1CNC[C@H]1O[C@@H](n2cnc3c(N)ncnc32)[C@H](O)[C@@H]1O	34.9	–
S=c1[nH]cnc2sc(-c3ccccc3)cc12	-6.35	–
CCOC(=O)N1CCN(S(=O)(=O)c2ccc(C(=O)Nc3ccc(F)cc3F)cc2)CC1	–	20.6 µM (active)
C[C@]12CC[C@H]3C(=CCc4cc(O)ccc43)[C@@H]1CCC2=O	-23.1	–
COc1cc2c(cc1OC)-c1cc(Nc3ccccc3C)nc(=O)n1CC2	55.9	–
COc1ccccc1-n1cnc2cc(NCc3cccs3)ccc21	–	16.4 µM (active)
CCOC(=O)C1=C(C)c2ccccc2N(C(=O)OC)C1(C)C(=O)OCC (stereo not drawn)	0.93	–
CCOc1cc(C(=O)N/N=C(\C)Cc2ccc(OC)cc2)cc(OCC)c1OCC	-7.54	–
O=C(Cc1cccs1)N/N=C/C=C/c1ccco1	-17.3	–
COC(=O)c1ccc(Oc2cc(C)nc(-n3nc(C)cc3C)n2)cc1	–	3.26 µM (active)
N#CC1=C(N)Oc2cc(N)ccc2C1c1cccc(Br)c1 (stereo not drawn)	–	4.11 µM (active)
Cc1ccc(S(=O)(=O)n2cc(-c3ccccc3)c3ccccc32)cc1	–	3.26 µM (active)
Oc1cccc(/C=N/Nc2ccc(Cl)nn2)c1O	–	14.6 µM (active)

SMILES	activity change, negative = inhibition [%]	Potency
COc1ccc(C(=O)/C=C/c2ccc(O)cc2)c2c1CC(O)C(C)(C)O2 (stereo not drawn)	–	20.6 µM (active)
Cn1c(=S)c2[nH]c(SCCN3CCCC3)nc2n(C)c1=O	3.37	–
COc1cc(C(=O)N/N=C/C2CC=CCC2)cc(OC)c1OC (stereo not drawn)	-7.05	–
Clc1ccc2nc(-c3ccccc3)nc(C(Cl)Cl)c2c1	–	4.61 µM (active)
COc1ccc(C2=Nn3c(nnc3-c3ccccn3)SC2)cc1OC	23.8	–
CCOc1ccc2c(c1)C(C)=CC(C)(C)N2S(=O)(=O)c1ccc(NC(C)=O)cc1	–	1.3 µM (active)
O=[N+]([O-])c1cc(O)c2ncccc2c1	-2.48	–
COc1cc2c(cc1OC)-c1cc(Nc3ccc(C)cc3)nc(=O)n1CC2	–	18.4 µM (active)
C=CCNC(=S)N/N=C/c1ccc(C(C)(C)C)cc1	25.3	–
CCCn1nnc(NC(=S)NC(=O)Cc2ccccc2)n1	-4.95	–
CC1=C/C(=N\NC(=S)NCc2ccccc2)CC1	-7.8	–
Cc1nnc2ccc(-c3ccc(NS(=O)(=O)c4ccccc4[N+](=O)[O-])cc3)nn12	–	20.6 µM (active)
CC1CCN(C(=O)CCCOc2cc(=O)n(C)c3ccccc23)CC1	–	23.1 µM (active)
COc1ccc(OCC(O)CN2CCN(c3ccccc3)CC2)cc1 (stereo not drawn)	-11.5	–
Cc1cc(C)nc(SCc2ccc(C(=O)N/N=C/c3cccnc3)cc2)n1	31.9	–
CCOc1ccc(N(CC(=O)Nc2ccccc2OC)S(=O)(=O)c2ccccc2)cc1	–	5.17 µM (active)
COC(=O)c1ccccc1NC(=O)Cn1c(-c2nonc2N)nc2ccccc21	–	0.731 µM (active)
COc1cccc(N2CCN(C(=O)c3ccc(CS(=O)c4ccccc4Cl)o3)CC2)c1 (stereo not drawn)	–	1.84 µM (active)
NNC(=O)c1[nH]c2ccc([N+](=O)[O-])cc2c1-c1ccccc1	2.28	–
CCOc1ccccc1N1CSC2=C(C#N)C(c3c(OC)ccc4ccccc34)CC(=O)N2C1 (stereo not drawn)	-10.4	–
OC[C@H]1O[C@@H](n2cnc3c(Nc4ccccc4)ncnc32)[C@H](O)[C@@H]1O	–	7.31 µM (active)
CCc1ccc(CCC(=O)Nc2ncc(Cc3ccccc3Cl)s2)o1	–	2.91 µM (active)
COc1ccc(Nc2cc(C)nc(-n3nc(C)cc3C)n2)cc1	–	7.31 µM (active)
Cc1ccc2[nH]c(C(=O)NN=C3CCCCC3)c(-c3ccccc3)c2c1	-0.622	–
N#Cc1c(NC(=O)/C=C/c2ccco2)sc2c1CCCC2	–	1.3 µM (active)

From PubChem BioAssay AID651558 (National Center for Advancing Translational Sciences (NCATS), 2012)
